High-throughput results (PubChem)
Hits are enriched below; roughly 12% of the tested compounds scored in any of these assays.
AMA1-RON2 inh = qHTS for Inhibitors of AMA1-RON; Towards Development of Antimalarial Drug Lead: Primary Screen; Potency, µM (doses to about 58.2 µM), hits mostly inhibitors; AlphaScreen AMA1-biotinylated RON2 peptide binding; Plasmodium falciparum AMA1 (3D7) - RON2 peptide interaction; hit rate 0.2% among 360,000; also: nearly all actives have a fitted effect of over 45% in size
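AMA1 (3D7) with his tag at 25 nM final met compounds first, then biotinylated RON2 peptide at 25 nM; detection used donor plus acceptor beads, 10 µg/mL apiece, read by AlphaScreen after 30 min at room temperature.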
NS1 inh = qHTS Assay for Inhibitors of Influenza NS1 Protein Function; Potency, µM (titrated, usually from 46.1 µM); hit rate 0.4% among 270,000; AID 2326, 2010; calls by dose curve; also: actives are rising curves; nearly all actives have a fitted effect of over 50% in size
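In this qHTS, NS1 from influenza A is expressed in budding yeast, where it slows growth. Cells are switched from glucose to 2% galactose medium (pH 6.0, -URA), treated with compound, and growth recovery is read at OD600.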
Pf growth 96h = Primary qHTS for delayed death inhibitors of the malarial parasite plastid, 96 hour incubation. hit rate 6.9% among 320,000. P. falciparum luciferase reporter growth, 96 h. Potency, µM (titrated, usually from 28.7 µM), hits mostly inhibitors
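P. falciparum expressing integrated firefly luciferase, in erythrocytes at 2% hematocrit, 0.05% parasitemia, incubated with compounds 96 h at 37 C, 5% CO2. Growth inhibition read as loss of luminescence; two-generation exposure targets delayed-death apicoplast inhibitors.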
Pf growth 48h = Primary qHTS for delayed death inhibitors of the malarial parasite plastid, 48 hour incubation. Potency, µM (doses to about 28.7 µM), most hits filed as inhibitors. P. falciparum luciferase growth in erythrocytes, 48 h. hit rate 5.9% among 310,000
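Compounds are pin-transferred into medium, infected erythrocytes (2% hematocrit, 0.1% parasitemia final) are added, and plates sit one parasite generation at 37 C in 5% CO2. Detection reagent is then added and luminescence measured.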
HCV inhibitor = qHTS Assay for Inhibitors of Hepatitis C Virus (HCV) | hit rate 3.4% among 340,000 | Potency, µM (titrated, usually from 41.8 µM), usual class: inhibitors | Huh7.5.1 HCVcc-Cre infection, luciferase reporter, 44 h
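Luciferase read-out (15 sec integration) after a 15 min room-temperature substrate step quantifies HCVcc-Cre infection. Cells, 1,000 per well, had compound added 4 h post-plating, then virus at ~0.5 moi, and were cultured 44 h.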
SARS PLpro yeast = qHTS of Yeast-based Assay for SARS-CoV PLP. AID 485353, 2010. hit rate 0.19% among 330,000. S. cerevisiae expressing SARS-CoV PLpro, growth rescue. Potency, µM (series often up to 32.9 µM), hits mostly activators; calls by dose curve; also: nearly all actives have a fitted effect of over 55% in size
Each line names hits and unclear results; the compound was inactive in the other large screens. Unless noted, calls follow the shape of the dose curve; as a rule, active = well fitted curve in the direction sought with a large enough effect; inconclusive = small, poorly fitted or top-dose-only effect, or another doubt; inactive = no such curve, though single readings can be large; an effect the other way counts as inactive or inconclusive.

CCCCc1nnc(NC(=O)c2ccccc2OCc2c(C)noc2C)s1	Pf growth 96h 0.928µM, Pf growth 48h 9.28µM (no result: NS1 inh)
CC1CCC(NC(=O)c2cc3ccccc3cc2O)CC1 (stereo not given)	Pf growth 96h inconclusive, Pf growth 48h inconclusive, HCV inhibitor inconclusive (no result: NS1 inh)
COc1ccc(C2(CNC(=O)c3cccc([N+](=O)[O-])c3)CCCCC2)cc1OC	Pf growth 96h 5.86µM, Pf growth 48h inconclusive
CCOc1ccccc1N1CC(C(=O)N(Cc2nnc(-c3ccccc3Cl)o2)C2CC2)CC1=O (stereo not given)	Pf growth 96h 9.28µM, Pf growth 48h inconclusive (no result: NS1 inh)
CCC(=O)OCC(=O)N=c1sccn1Cc1ccccc1Cl	Pf growth 96h inconclusive, Pf growth 48h inconclusive
Cc1onc(-c2ccccc2)c1CNC(=O)Nc1cccc(Cl)c1	Pf growth 96h 9.28µM, HCV inhibitor inconclusive
COc1ccccc1NC(=O)CN1CCCCCC1	none
O=C(Nc1ccc(F)cc1)N1CCN(c2ccc3nnc(-c4ccc(F)cc4)n3n2)CC1	Pf growth 96h inconclusive, HCV inhibitor inconclusive (no result: Pf growth 48h)
Cc1ccc(-c2noc(C3CCCN(C(=O)c4ccc(Cl)cc4)C3)n2)o1 (stereo not given)	HCV inhibitor inconclusive
Cc1cc(/N=C/C=C2\N(C)c3ccccc3C2(C)C)n(CCC#N)n1	Pf growth 48h inconclusive, HCV inhibitor 11.2µM
O=S(=O)(NC1CCC(CNS(=O)(=O)c2c(F)cccc2F)CC1)c1ccc2c(c1)OCCO2 (stereo not given)	none (no result: AMA1-RON2 inh, NS1 inh, HCV inhibitor)
Cc1cccc(Nc2nnc(SCc3cn4ccsc4n3)s2)c1	Pf growth 96h 5.86µM, Pf growth 48h 9.28µM, HCV inhibitor inconclusive
CCc1ccc(/C=N/n2c(C)cc(C)c(C#N)c2=O)cc1	NS1 inh inconclusive, Pf growth 96h 1.7µM, Pf growth 48h 9.3µM
COc1ccc(CCNC(=O)COC(=O)c2sc(C)nc2C)cc1	none (no result: NS1 inh)
CC1CC1C(=O)OCC(=O)Nc1ncc(Cl)cc1Cl (stereo not given)	none (no result: NS1 inh)
O=C(NN1CC(C(=O)OCc2ccc(Cl)cc2Cl)CC1=O)c1ccccc1 (stereo not given)	Pf growth 96h inconclusive
N=C(N)n1cccn1	none (no result: AMA1-RON2 inh, NS1 inh, HCV inhibitor, SARS PLpro yeast)
CCNC(=S)NNC(=O)c1cc(-c2cccc(OC)c2)nc2ccccc12	none
O=C(NCCCN1CCCCCC1)c1ccc2c(Cl)c3c(nc2c1)CCCC3	Pf growth 48h inconclusive, HCV inhibitor 0.63µM (no result: NS1 inh)
CCCCOc1ccc(C(=O)Nc2ccc(CN3CCOCC3)cc2)cc1	Pf growth 96h inconclusive, Pf growth 48h inconclusive, HCV inhibitor 10µM
CN(C)CCn1c(SCc2ccccc2C#N)nc2c(sc3ccccc32)c1=O	Pf growth 96h 6.6µM, Pf growth 48h inconclusive
O=C(NCCCN1CCCC1=O)c1cccc(S(=O)(=O)Nc2ccc(F)cc2)c1	Pf growth 96h 13µM, Pf growth 48h inconclusive (no result: NS1 inh)
COCCCn1c(=O)c2ccccc2n2c(=S)[nH]nc12	none
Cc1oc(-c2cccc(Cl)c2)nc1CN1CCC(C(=O)NCCCN2CCCC2=O)CC1	Pf growth 96h 11.7µM (no result: Pf growth 48h)
O=C(COc1ccc(Br)cc1CNCCc1ccccc1)NCc1ccccc1	Pf growth 96h inconclusive, Pf growth 48h inconclusive, HCV inhibitor inconclusive
CCN(CC)c1ccc(-c2sc(Nc3ccccc3)n[n+]2-c2ccc(F)cc2)cc1	Pf growth 96h 9.28µM
COC(=O)/C=C1\N/C(=N/c2nc(C)c3cc(OC)ccc3n2)NC1=O	Pf growth 48h inconclusive, HCV inhibitor inconclusive
CCC(C)(C)n1nnnc1C(c1cc2cccc(C)c2[nH]c1=O)N1CCCC1 (stereo not given)	Pf growth 48h inconclusive, HCV inhibitor inconclusive
S=C(NN=C1C2CC3CC(C2)CC1C3)Nc1ccccc1	Pf growth 96h 10µM (no result: Pf growth 48h)
C#CCOCCOCCOCCNc1nc(N2CCN(C(=O)[C@H](CCCCN)n3cc(CN)nn3)CC2)nc(N2CCN(C(=O)[C@H](CC(N)=O)n3cc(C(N)[C@H](C)CC)nn3)CC2)n1 (stereo not given in full)	none (no result: NS1 inh, Pf growth 96h, Pf growth 48h)
COc1ccccc1C(c1nnnn1Cc1ccccc1)N1CCN(C2CCCC2)CC1 (stereo not given)	Pf growth 48h inconclusive, HCV inhibitor inconclusive
O=C(NCc1ccco1)c1cc([N+](=O)[O-])ccc1N1CCOCC1	Pf growth 96h inconclusive
CCc1cccc(CC)c1NC(=O)CN1CCc2cc(OC)c(OC)cc2C1	none (no result: AMA1-RON2 inh, HCV inhibitor)
CC(=O)Nc1nc2nc(-c3ccccc3)cc(-c3ccccc3)n2n1	Pf growth 48h inconclusive
Cn1c(SCc2ccc(C(=O)Nc3nccs3)cc2)nnc1-c1ccccc1	Pf growth 48h 2.3µM (no result: Pf growth 96h)
Cn1c(=O)cc(SCC(=O)N2CCCC2)c2ccccc21	none
O=c1cc2c(=O)oc3cc(O)c(O)oc3c2c(O)c1O	AMA1-RON2 inh 10µM, Pf growth 96h 8.28µM, Pf growth 48h 5.22µM
Cc1cc([N+](=O)[O-])ccc1-c1ccc(/C=N/NC(=O)Cc2ccccc2)o1	none
O=C(CN1C(=O)c2ccccc2C1=O)OCC(=O)c1ccccc1	Pf growth 96h inconclusive (no result: NS1 inh)
COc1ccc(CCN2C(=NC(=O)C(C)C)SC3CS(=O)(=O)CC32)cc1OC (stereo not given)	none
N=c1c2c(-c3ccccc3)c(-c3ccccc3)n(Cc3ccco3)c2ncn1CCCO	Pf growth 96h 13µM, Pf growth 48h inconclusive
C=C1C(=O)O[C@H]2[C@H]1[C@H](OC(=O)CC(=O)O[C@@H]1C[C@@H](C)[C@@H]3C=CC(=O)[C@@]3(C)[C@H]3OC(=O)C(=C)[C@H]13)C[C@@H](C)[C@H]1C=CC(=O)[C@]12C	Pf growth 96h inconclusive, Pf growth 48h inconclusive, HCV inhibitor inconclusive
CCN(CC)Cc1cc2[nH]c3c4ccc(Cl)cc4ncc3c2cc1OC	Pf growth 96h 0.093µM, Pf growth 48h 0.074µM, HCV inhibitor inconclusive
Cc1cc(N2CCCC2)nc2ccccc12	none
O=C(COc1ccccc1)Nc1ccccc1Cl	Pf growth 96h inconclusive (no result: NS1 inh)
O=C(NCCC1=CCCCC1)c1ccc(Cl)c(S(=O)(=O)N2CCCCC2)c1	Pf growth 96h 5.9µM, Pf growth 48h 9.3µM, HCV inhibitor inconclusive
NS(=O)(=O)c1ccc(NC(=S)N2CCN(S(=O)(=O)c3ccc(F)cc3)CC2)cc1	Pf growth 48h inconclusive (no result: AMA1-RON2 inh)
CCCNC(=O)C1CCN(S(=O)(=O)c2ccc3[nH]c(=O)ccc3c2)CC1	none
CCN1C(=O)[C@H]2[C@@H](c3ccc(-c4ccccc4)c(OC)c3)N[C@@](Cc3ccccc3)(C(=O)OC)[C@H]2C1=O	Pf growth 96h 0.66µM, Pf growth 48h 1.9µM (no result: NS1 inh)
